SENP8 block-1: SENP8 (human) protease inhibition | inhibition, % at 20 µM | recombinant SENP8, Nedd8 substrate fluorescence | Q96LD8 | 360,000 tested, 0.64% active; in the data active means inhibition mostly above about 40%, no sharp cut-off; inactive means mostly below about 27%
Target sequence (Q96LD8 whole entry, looked up): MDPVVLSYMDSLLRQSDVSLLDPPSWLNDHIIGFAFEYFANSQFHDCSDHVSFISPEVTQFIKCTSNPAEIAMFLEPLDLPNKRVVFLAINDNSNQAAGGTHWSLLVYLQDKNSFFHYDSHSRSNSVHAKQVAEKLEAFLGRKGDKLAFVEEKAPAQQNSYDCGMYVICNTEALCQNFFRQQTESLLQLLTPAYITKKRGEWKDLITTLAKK
SENP8 block-2: SENP8 protease inhibition. purified SENP8, Z-RLRGG-aminoluciferin cleavage, luminescence. inhibition, % at 10 µM. 330,000 tested, 1.2% active. AID 2540; in the data active means inhibition above about 50%
Platelet DG rel: modulates dense granule release in human platelets. human platelet-rich plasma, SFLLRN dense granule ATP release, luminescence. 300,000 tested, 0.22% active. inhibition, %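 (compounds screened at 7.5 µM in platelet-rich plasma)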;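 active means mean replicate score, as percent of positive control, at or above 50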
SENP7 block: blocks the human protease SENP7; Q9BQF6; recombinant SENP7, Z-RLRGG-aminoluciferin luminescence, 40 min; inhibition, % at 5 µM; 330,000 tested, 1.5% active; AID 434973;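 active means inhibition above about 50% at the single test dose, limit read from the data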;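 further: plate controls were DMSO with enzyme for no effect and no enzyme buffer wells for full effect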
Target sequence (Q9BQF6 706-1050 limits assumed): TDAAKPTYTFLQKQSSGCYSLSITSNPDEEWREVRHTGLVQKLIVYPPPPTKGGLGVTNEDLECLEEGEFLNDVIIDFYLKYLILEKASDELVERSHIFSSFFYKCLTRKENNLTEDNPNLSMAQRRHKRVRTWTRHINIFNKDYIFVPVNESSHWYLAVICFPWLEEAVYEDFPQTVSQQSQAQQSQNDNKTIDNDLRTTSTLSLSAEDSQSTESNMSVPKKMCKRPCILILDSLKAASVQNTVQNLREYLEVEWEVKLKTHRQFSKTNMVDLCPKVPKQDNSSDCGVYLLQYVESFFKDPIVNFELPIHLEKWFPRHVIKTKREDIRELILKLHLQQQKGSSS
SENP6 block: inhibitors of human SENP6 protease | Recombinant SENP6 catalytic domain, aminoluciferin luminescence | Q9GZR1 | inhibition, % at 10 µM | 330,000 tested, 1.8% active | AID 2599;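 active means inhibition above about 50% at the single tested dose, limit read from the data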;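 further: plate controls were DMSO wells with enzyme for no effect and DMSO wells lacking enzyme for full effect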
SENP8 inh conf: SENP8 (human) inhibition, single concentration confirmation; shares compounds with SENP8 block-1; purified SENP8, Nedd8-AMC/pro-Nedd8 cleavage fluorescence, 30 min; inhibition, % at 25 µM; 1,400 tested, 15% active; in the data active means inhibition mostly above about 39%, no sharp cut-off; inactive means mostly below about 34%
An asterisk follows results filed as active; . = not tested or not shown; ! = not active in a repeat. Shown are actives, neighbours in structure and some others; about 2.4% of the full set was active somewhere.

SMILES | SENP8 block-1 | SENP8 block-2 | Platelet DG rel | SENP7 block | SENP6 block | SENP8 inh conf
CCOC(=O)C1CCN(C(=O)Nc2ccc3oc(C)nc3c2)CC1 | 46* | 7 | 0 | -4 | -9 | 6
CCN1CCN(c2ccc([N+](=O)[O-])c(Sc3nc4ccccc4[nH]3)c2)CC1 | 41* | 0 | -10 | 8 | -10 | 18
CCN(CC)C(=O)n1c(Cc2ccccc2)nc2ccccc21 | 12 | 6 | 3 | 1 | 20 | .
O=C1NC[C@@H](CCCCN2C[C@H](Cc3ccccc3)N(CC3CCCCC3)C(=O)C2=O)N(Cc2ccccc2)C1=O | 4 | . | . | . | . | .
COc1ccc(NC(=O)c2cccc(S(=O)(=O)N3CCOCC3)c2)cn1 | 80* | 6 | -37 | 0 | -3 | 5
O=C(NCC(=O)N1CCC2(CC1)NCCc1[nH]cnc12)c1cccc(Cl)c1 | 21 | 5 | 11 | 0 | 16 | .
CC1=NN(C(N)=S)C(=O)C1N=Nc1ccccc1O (centres undefined) | 13 | -4 | -4 | -9 | 7 | .
CC1=NN(c2ccc(C(F)(F)F)cn2)C(=O)C1 | 75* | 8 | 5 | 12 | 15 | 58*
CCn1cc(/C=C/C(=O)Nc2ccn(Cc3c(F)c(F)cc(F)c3F)n2)cn1 | 29* | 13 | -9 | 1 | 7 | 66*
COc1cccc(C2=NOC(C(=O)N3CCc4ccccc4C3)C2)c1 (centres undefined) | 51* | -1 | 3 | 5 | 8 | 61*
O=C(CCO)c1ccc(O)cc1 | 44* | 7 | -4 | -5 | -3 | 10
N#CCOc1ccccc1/C=C/c1nc2ccccc2c(=O)[nH]1 | -62 | -8 | 4 | 2 | -10 | .
COc1ccccc1C1=CN(Cc2ccccc2)CCC1=O | 8 | 5 | . | -5 | -9 | .
O=C(COC(=O)c1cc[n+]([O-])cc1)Nc1ccc(Cl)cc1Cl | 6 | 5 | . | 12 | -2 | .
O=C1Cc2ccccc2C(=O)N1 | 81* | . | . | . | . | 84*
COc1ccc(CNC(=O)[C@@H](NC(=O)C2CCN(C(=O)[C@@H]3CCCN3C(=O)OC(C)(C)C)CC2)C(C)C)cc1 | 7 | -18 | 2 | -12 | -17 | .
O=C(N/N=C/c1ccccn1)c1cccc(S(=O)(=O)N2CCCC2)c1 | 45* | 1 | -2 | -2 | 5 | 16
O=C(Nc1ccc(F)c(Cl)c1)c1ccc2sc([C@H]3C[C@H](O)[C@@H](CO)O3)nc2c1 | -4 | . | . | . | . | .
COc1ccc(C(=O)C(=O)N2CCN(c3ccccc3F)CC2)cc1 | 10 | . | . | . | . | .
O=C(CC(Nc1ccc(Cl)cc1Cl)C(=O)O)c1ccccc1 (centres undefined) | 26 | -2 | -16 | -5 | -14 | .
O=C(NCCc1ccccc1)C(=O)NCC(c1ccco1)N1CCOCC1 (centres undefined) | 43* | -11 | -7 | -10 | -18 | 5
O=C(Nc1ccc(F)c(Cl)c1)Nn1cnnc1 | 8 | -9 | -5 | 5 | 2 | .
COc1cc(CN2CCCN(C)CC2)cc([N+](=O)[O-])c1O | 11 | -31 | 3 | 13 | -1 | .
O=C(Nc1nc2ccccc2[nH]1)C1CC1 | 21 | -6 | 1 | -13 | -32 | .
N/C(=N\OC(=O)c1ccccc1)c1ccncc1 | 1 | 21 | -2 | 36 | 47 | .
SMILES | SENP8 block-1 | SENP8 block-2 | Platelet DG rel | SENP7 block | SENP6 block | SENP8 inh conf
O=C(O)c1cc([N+](=O)[O-])ccc1N1CCCCC1 | 42* | -8 | 10 | -5 | -13 | 16
O=C(Cc1ccc(S(=O)(=O)N2CCOCC2)s1)N1CCN(S(=O)(=O)c2ccc(Cl)cc2)CC1 | -16 | 3 | . | 9 | 1 | .
COC(=O)c1cnc(Nc2cccc(C(F)(F)F)c2)c([N+](=O)[O-])c1 | 33* | 0 | 7 | 2 | 1 | 16
O=C(CCN1CCN(c2ccccc2)CC1)N/N=C/c1ccc([N+](=O)[O-])o1 | 55* | 8 | -4 | 4 | 21 | 39
CCOCCCNC(=O)C1CCCN(S(=O)(=O)CC)C1 (centres undefined) | 46* | -2 | 0 | -1 | 0 | -4
COc1cc(OC)c(C=CC(=O)c2ccccc2O)c(OC)c1 | 42* | . | . | . | . | 13
CCc1sc(C(=O)Nc2ccc(NC(C)=O)cc2)cc1C | 20 | -2 | 2 | 3 | -11 | .
CCOc1ncccc1C(=O)OCC(=O)Nc1cc(S(=O)(=O)N(CC)CC)ccc1C | 13 | 0 | -4 | 3 | 13 | .
O=C(c1ccc([N+](=O)[O-])o1)N1CCN(Cc2ccccc2)CC1 | 42* | 1 | -4 | 24 | -4 | 29
O=C(NCC1CCCO1)c1ccc2c3n(nc2c1)-c1ccccc1CO3 (centres undefined) | -184 | 11 | 12 | -3 | 15 | .
Cc1ccc(CN2CC(C(=O)O)CC2=O)cc1 (centres undefined) | 40* | 0 | 0 | 4 | -3 | 21
COCCNC(=O)C1(C)CCN(C(=O)c2oc3ccccc3c2C)C1 (centres undefined) | 8 | . | . | . | . | .
Cc1ccc(C)c(NC(=S)c2nc3ccccc3s2)c1 | 26 | -18 | -5 | -14 | -27 | .
Nn1c(-c2ccccc2Cl)nnc1-c1ccccc1Cl | 40* | -6 | . | 9 | 13 | 9
CCC(=O)N1CCc2cc(S(=O)(=O)CCC(=O)NCc3cccc(OC)c3)ccc21 | 15 | -7 | -6 | -2 | -6 | .
COc1ccc(C(=O)c2sc(Nc3ccccc3)c(C(=O)Nc3ccc(OC)c(OC)c3)c2N)cc1 | 50* | -3 | 0 | 2 | 2 | 11
Cc1cnc(C(=O)Nc2c(-c3ccccc3)[nH][nH]c2=O)cn1 | 41* | . | . | . | . | 45*
Cc1ccc(S(=O)(=O)Nc2ccccc2F)cc1C(=O)NCc1ccco1 | 13 | 4 | . | 1 | 7 | .
C/C(=N/O)c1ccccn1 | 51* | -3 | -1 | 2 | -8 | 5
O=[N+]([O-])c1ccc(S(=O)(=O)N2CCN(Cc3c[nH]c4ccccc34)CC2)cc1 | 59* | 5 | -6 | 3 | 3 | 24
O=C(CN1CCNCC1)NCCSc1ccc(Cl)cc1 | 20 | 4 | 9 | 2 | 5 | .
O=S1(=O)CCOCCCN1Cc1ccccc1F | 19 | -16 | 5 | -5 | -18 | .
